The panel holds about 79,000 compounds, 15% with a hit somewhere; the sample as a whole holds those more often. Unmarked numbers belong to inactive results. The source made the active and inactive calls. Rule as the data show it: active = growth inhibition above about 70%; inactive = the rest.
What was measured:
[1] = NCI Yeast Anticancer Drug Screen. Data for the rad50 strain (AID 155);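 also: 0% = growth of vehicle-only cultures of the same strain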; conditions: S. cerevisiae rad50 strain growth inhibition; at 50.0 µM; stronger effect = higher value
How it was run: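 Vehicle-treated cultures provide the reference for the growth inhibition reported for compound-exposed, repair-deficient yeast.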

[2] = NCI Yeast Anticancer Drug Screen. Data for the mec2-1 strain (AID 157); conditions: S. cerevisiae mec2-1 strain, at 50.0 µM, stronger effect = higher value
How it was run: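 Using mec2-1 yeast: add compound, measure growth, express inhibition versus vehicle-treated cultures.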

[3] = NCI Yeast Anticancer Drug Screen. Data for the sgs1 mgt1 strain (AID 161);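 also: 0% = growth of cultures given vehicle only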; conditions: S. cerevisiae sgs1 mgt1 strain, at 50.0 µM, stronger effect = higher value
How it was run: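 Compounds are added to genetically altered yeast, and growth is compared with cultures given vehicle alone to give percent inhibition.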

[4] = NCI Yeast Anticancer Drug Screen. Data for the cln2 rad14 strain (AID 165);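 also: 0% = growth equal to vehicle treated cultures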; conditions: S. cerevisiae cln2 rad14 strain, at 50.0 µM, stronger effect = higher value
How it was run: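 Yeast strain cln2 rad14, bearing defects in cell cycle control and DNA repair, serves as the test system; values reflect growth inhibition compared with vehicle.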

[5] = NCI Yeast Anticancer Drug Screen. Data for the bub3 strain (AID 167); conditions: S. cerevisiae bub3 mutant strain, at 50.0 µM, stronger effect = higher value
How it was run: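 Mutant yeast screening strain plus compound; vehicle-treated cultures serve as the 0% inhibition reference.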

[6] = NCI Yeast Anticancer Drug Screen. Data for the mlh1 rad18 strain (AID 175); conditions: S. cerevisiae mlh1 rad18 strain growth inhibition; at 50.0 µM; stronger effect = higher value
How it was run: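 Steps: expose repair-defective yeast to compound; measure growth; express inhibition against vehicle-treated controls.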

SMILES	growth inhibition [1] [%]	growth inhibition [2] [%]	growth inhibition [3]	growth inhibition [4] [%]	growth inhibition [5]	growth inhibition [6]
Cc1ccc(I)c(C)c1	-40	-10	-39.4%	-3.6	-1.15%	-7.3%
CCCc1cc(=O)oc2c(C=O)c(O)cc(O)c12	37.9	24.7	20.6%	9.6	19.7%	46.5%
O=C(Nc1cccc(Cc2cccc(NC(=O)c3ccccc3)c2)c1)c1ccccc1	5.65	-1.9	-11.9%	-41.1	-2.35%	-0.35%
CC1(C)OCC2OC(O)C(OS(=O)(=O)c3ccc([N+](=O)[O-])cc3)C2O1 (configuration not stated)	-5.5	-2.55	-0.5%	-33	-10.9%	-30.3%
N#C/C(=C/n1c(=S)sc2ccccc21)c1nc2ccccc2s1	11.8	14.7	49.6%	24.9	23.4%	30.8%
COc1c(C)c(C)c(OC(C)=O)c(C)c1Br	-10.2	-4.9	-1.95%	-3.1	-2.1%	-9.3%
CN(O)C(=O)Cc1ccccc1	3.5	6.05	-0.1%	15.8	13.9%	16.4%
Cc1cn(CC(O)c2cc3ccccc3[nH]2)c(=O)[nH]c1=O (configuration not stated)	9.7	13.6	-0.1%	12.1	9.65%	7.15%
C/C(=N\NS(=O)(=O)c1ccc([N+](=O)[O-])cc1)c1ccc[n+]([O-])n1	-19.2	-18.6	-13.6%	-2.75	2.15%	-34%
COc1nc(NC2OC(CO)C(O)C(O)C2O)c(C(C)=O)c(=O)[nH]1 (configuration not stated)	2.8	1.05	12.6%	-0.1	-14.8%	-3.95%
CC(Sc1nc2ccc(Cl)cc2[nH]1)C(=O)O (configuration not stated)	-11.8	-4	-0.9%	-16.9	12.9%	-3.85%
COC(=O)c1cn[nH]c1CC(N)=O	35.9	11.5	25.1%	-17.1	12.3%	19.9%
CCOC(=O)c1cc2nc3ccccn3c(=O)c2cc1N	-1.15	-17.5	0.85%	-36.3	-9.3%	-8.45%
CCC(CCC#N)(CCC#N)C(=O)c1ccc(C)s1	1.5	-4.3	1.3%	-19.8	0.1%	2.45%
Clc1ccc2noc(-c3ccccc3)c2c1	22.6	3.05	4%	0.85	0.7%	23.6%
COCCCNC(=O)C1C(=O)N(CCCOC)C(=O)/C1=N\N (configuration not stated)	5.15	21.1	12.1%	-9.3	-2.25%	17.1%
COc1ccccc1NC(=O)C(Cc1ccccc1)NC(C)=O (configuration not stated)	25.2	3.7	-1.85%	-51.5	8.2%	2.65%
COC1/C=C\OC2(C)Oc3c(C)c(O)c4c(c3C2=O)C(=O)C(Br)=C(NC(=O)/C(C)=C\C=C/C(C)C(O)C(C)C(O)C(C)C(OC(C)=O)C1C)C4=O (configuration not stated)	16.1	13.8	22.4%	22.2	14.8%	20.5%
CCn1cc(C(=O)C(=O)N(C)C)c2ccccc21	13.2	-7.75	-2.5%	-3.35	17.2%	1.95%
O=CNC1CCCCC1c1ccc(C2CCCCC2NC=O)cc1 (configuration not stated)	-12.1	9.1	-2.35%	-1.55	6.2%	22.8%
Cc1nc(N)nc(C)c1N=Nc1cc(Br)ccc1Br	26.1	-14.1	-15.4%	-13.7	0.35%	-7.6%

SMILES	growth inhibition [1] [%]	growth inhibition [2] [%]	growth inhibition [3]	growth inhibition [4] [%]	growth inhibition [5]	growth inhibition [6]
CC(=O)[C@H]1CC[C@H]2[C@@H]3CCC4=CC(=O)CC[C@]4(C)[C@H]3C[C@H](OS(=O)(=O)c3ccc(C)cc3)[C@]12C	20.3	18.1	31.2%	38.7	12.1%	15.4%
Cc1cc(C)n(-c2nc(-n3nc(C)cc3C)nc(-n3nc(C)cc3C)n2)n1	-34.2	-32.2	-1.7%	-20.6	-21.1%	-41.5%
CC(=O)NC1=CC(=O)c2cc(C)cc(O)c2C1=O	23.3	21.9	20.1%	16.2	28.1%	-14.6%
CC1=CC(=O)C(C(C)C)CC1 (configuration not stated)	1.1	-1.05	-11.1%	-43	-7.75%	-0.35%
CC(O)C(O)C(O)CO (configuration not stated)	6.1	18.4	-3.85%	19.8	24.4%	8.95%
CCC(=O)n1ncc2ccc([N+](=O)[O-])cc21	3.45	5.15	-2.8%	-105	-4.45%	-7.5%
CCC[CH2][Ge]([CH2]CCC)([CH2]CCC)[O]C(=O)CCl	-14.2	31.7	-4.75%	-52.9	-13.2%	31.9%
O=C(CCBr)Nc1ccccc1	11.1	-15.2	-7.15%	-38.2	-7.35%	-26.4%
O=[N+]([O-])c1ccc2c(Cl)c3ccccc3nc2c1	20.1	24.1	2%	17.6	34.2%	16.6%
O=C(CC(=O)c1ccc(-c2ccc(C(=O)CC(=O)c3ccccc3)cc2)cc1)c1ccccc1	-16.4	-11	-20.4%	-34.4	-1.8%	-10.7%
CC(C)(C)OC(=O)NC(Cc1ccccc1)NC(=O)NC(=O)OCc1ccccc1 (configuration not stated)	-25.3	-9.85	-6.45%	-0.65	-13.8%	-27.1%
c1cncc(Cc2nc3ccccc3[nH]2)c1	-26.9	-2.5	-22.9%	-11.7	-5.1%	-34%
COc1ccc(C2=Nn3c(nc4sc(-c5ccccc5)cc4c3=O)SC2)cc1	-16.9	-9.15	-25.6%	3.55	-8.05%	-16%
[O-][n+]1cccc(CO)c1	-17.9	-47.9	-25.1%	6.05	-15%	-4.35%
O=C(/C=C(\c1ccccc1)C1C2C=CC(C2)C1c1ccccc1)c1ccccc1 (configuration not stated)	61.6	64.2	91.7% (active)	49	75.2% (active)	88.8% (active)
O=[N+]([O-])c1ccc2c(c1)C(O)c1ccccc1-2 (configuration not stated)	35.6	24.6	12.9%	26.9	26.2%	29.1%
Cc1ccccc1N=Nc1c(O)n(-c2ccccc2)c(=S)n(-c2ccccc2)c1=O	43.5	0.9	28.6%	-18.9	2.2%	14.4%
COC1OC(OC2OC=C3C(=O)OC4CC(C)C2C34)C(O)C(O)C1O (configuration not stated)	-17.1	-34.2	-18.7%	-14.3	-33.4%	-29.1%
O=C(c1cccs1)c1cccs1	-6.4	-12.9	-17.6%	-67	8.3%	-8.45%
Cc1[nH]c(=O)n2c(C)nnc2c1C(=O)Nc1cc(Cl)cc(Cl)c1	15.2	-0.45	39%	18.4	7.5%	31.2%
C[N+]1(C)N=C(c2ccccc2)C=C1[O-]	13.4	-9.75	-6.65%	-53.9	-2.5%	-3.85%
